Source: PubChem BioAssay AID1159580 (chemical genetic matrix, 2015)
“And” between values parts separate entries of the source, which are not always exact repeats. Equal values may be shown once. About 2,000 (36%) of roughly 5,500 compounds were called active. Not shown: some 18% with an inconclusive outcome. No stated cut-off is given here; in the data, active means normalized growth mostly below about 0.91 (no sharp cut-off); inconclusive means no clear call, values can overlap the other calls; inactive means mostly above about 0.92. Some of the results follow.

Assay: chemical genetic growth profiling, strain panel (AID 1159580);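 further: tested at 20 µM; growth read once vehicle control cultures reached saturation at 30 °C; 1 = growth at the plate median or of vehicle wells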
Details: S. cerevisiae deletion strains, growth OD

Measured: normalized growth

C=C[C@H]1CN2CC[C@H]1C[C@H]2[C@H](O)c1ccnc2ccccc12
inactive: locus YAL013W, strain DEP1, stronger effect = lower value 1.01 | locus YAL021C, strain ccr4, stronger effect = lower value 1 | locus YAL026C, strain drs2, stronger effect = lower value 0.995 | locus YAL030W, strain snc1, stronger effect = lower value 0.997 | locus YBL061C, strain skt5, stronger effect = lower value 0.995 | locus YBR009C, strain hhf1, stronger effect = lower value 0.992 | locus YBR021W, strain FUR4, stronger effect = lower value 1.01 | locus YBR023C, strain chs3, stronger effect = lower value 0.992 | locus YBR171W, strain sec66, stronger effect = lower value 1 | locus YBR229C, strain ROT2, stronger effect = lower value 1.01 | locus YBR231C, strain swc5, stronger effect = lower value 0.984 | locus YBR279W, strain paf1, stronger effect = lower value 1 | locus YCL011C, strain gbp2, stronger effect = lower value 1.01 | locus YCL016C, strain dcc1, stronger effect = lower value 0.994 | locus YCL029C, strain bik1, stronger effect = lower value 0.969 | locus YCL061C, strain MRC1, stronger effect = lower value 0.983 | locus YCL069W, strain vba3, stronger effect = lower value 1.01 | locus YCR088W, strain abp1, stronger effect = lower value 1 | locus YDL005C, strain med2, stronger effect = lower value 0.997 | locus YDL035C, strain GPR1, stronger effect = lower value 0.986 | locus YDL040C, strain nat1, stronger effect = lower value 0.999 | locus YDL074C, strain BRE1, stronger effect = lower value 1.04 | locus YDL101C, strain DUN1, stronger effect = lower value 0.988 | locus YDL134C, strain PPH21, stronger effect = lower value 1 | locus YDL185W, strain tfp1, stronger effect = lower value 0.965 | locus YDL192W, strain arf1, stronger effect = lower value 0.979 | locus YDR001C, strain nth1, stronger effect = lower value 0.986 | locus YDR069C, strain doa4, stronger effect = lower value 1.01 | locus YDR101C, strain arx1, stronger effect = lower value 0.985 | locus YDR137W, strain rgp1, stronger effect = lower value 1.02 | locus YDR150W, strain NUM1, stronger effect = lower value 0.966 | locus YDR159W, strain sac3, stronger effect = lower value 0.949 | locus YDR162C, strain NBP2, stronger effect = lower value 1.01 | locus YDR195W, strain ref2 0.959 | locus YDR297W, strain sur2, stronger effect = lower value 1 | locus YDR318W, strain mcm21, stronger effect = lower value 0.989 | locus YDR334W, strain swr1, stronger effect = lower value 1 | locus YDR335W, strain msn5, stronger effect = lower value 0.993 | locus YDR388W, stronger effect = lower value 0.979 | locus YDR392W, strain spt3, stronger effect = lower value 0.999 | locus YDR502C, strain sam2, stronger effect = lower value 0.979 | locus YEL003W, strain gim4, stronger effect = lower value 0.995 | locus YEL037C, strain rad23, stronger effect = lower value 0.993 | locus YEL061C, strain CIN8 (second series), stronger effect = lower value 0.999 | locus YEL061C, strain CIN8, stronger effect = lower value 1 | locus YER015W, strain faa2, stronger effect = lower value 1 | locus YER016W, strain bim1, stronger effect = lower value 0.975 | locus YER110C, stronger effect = lower value 0.976 | locus YER111C, strain swi4, stronger effect = lower value 1.01 | locus YER155C, strain BEM2 (second series), stronger effect = lower value 0.977 | locus YER155C, strain BEM2, stronger effect = lower value 0.98 | locus YER167W, strain BCK2, stronger effect = lower value 1.01 | locus YFR010W, strain ubp6, stronger effect = lower value 1.01 | locus YGL078C, strain dbp3, stronger effect = lower value 0.985 | locus YGL086W, strain mad1, stronger effect = lower value 0.99 | locus YGL167C, strain pmr1, stronger effect = lower value 0.987 | locus YGL173C, strain kem1, stronger effect = lower value 0.977 | locus YGL227W, strain vid30, stronger effect = lower value 1 | locus YGL240W, strain doc1, stronger effect = lower value 0.984 | locus YGL248W, strain PDE1, stronger effect = lower value 1.01 | locus YGL253W, strain hxk2, stronger effect = lower value 1 | locus YGR078C, strain PAC10, stronger effect = lower value 1.01 | locus YGR135W, strain pre9, stronger effect = lower value 0.974 | locus YGR229C, strain SMI1, stronger effect = lower value 1.02 | locus YGR252W, strain gcn5, stronger effect = lower value 0.982 | locus YHR013C, strain ard1, stronger effect = lower value 1 | locus YHR027C, strain rpn1, stronger effect = lower value 0.997 | locus YHR030C, strain SLT2, stronger effect = lower value 1 and 0.969 | locus YHR079C, strain IRE1 (second series), stronger effect = lower value 0.986 | locus YHR079C, strain IRE1, stronger effect = lower value 0.968 | locus YHR094C, strain hxt1, stronger effect = lower value 0.973 | locus YHR129C, strain ARP1, stronger effect = lower value 1.01 | locus YHR142W, strain chs7, stronger effect = lower value 1 | locus YHR200W, strain rpn10, stronger effect = lower value 0.981 | locus YIL066C, strain RNR3, stronger effect = lower value 1 | locus YIL073C, strain SPO22, stronger effect = lower value 0.927 | locus YIL125W, strain kgd1, stronger effect = lower value 0.994 | locus YIR030C, strain dcg1, stronger effect = lower value 0.979 | locus YJL092W, strain hpr5, stronger effect = lower value 0.999 | locus YJL095W, strain BCK1 (second series), stronger effect = lower value 0.998 | locus YJL095W, strain BCK1, stronger effect = lower value 1.04 and 0.962 | locus YJL115W, strain asf1, stronger effect = lower value 1 | locus YJL129C, strain trk1, stronger effect = lower value 0.988 | locus YJL134W, strain LCB3, stronger effect = lower value 0.995 | locus YJL154C, strain vps35, stronger effect = lower value 1 | locus YJL164C, strain tpk1, stronger effect = lower value 1.01 | locus YJL166W, strain qcr8, stronger effect = lower value 0.95 | locus YJL168C, strain set2, stronger effect = lower value 0.986 | locus YJL187C, strain SWE1 (second series), stronger effect = lower value 0.977 | locus YJR043C, strain POL32, stronger effect = lower value 1.01 | locus YJR066W, strain TOR1, stronger effect = lower value 0.942
